In PubChem BioAssay:
A number with no mark means an inactive call. The source made the active and inactive calls. Unless noted, no rule for the calls is given here.

What was measured:
[1] = compounds altering circadian rhythm period length – cell-based, LOPAC library, luminescence reporter (AID 2774); settings: circadian reporter cells, at 7 µM, actives lie on both sides;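 also: values are relative to mean of DMSO wells on each plate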
[2] = antimalarial activity against Dd2 strain (AID 2302;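 active = growth inhibition above 50% at the single 2 µM test dose, taken to imply half-maximal potency below 2 µM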;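 also: 0% = DMSO untreated growth and 100% = chloroquine plus artemisinin killed control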); settings: P. falciparum Dd2 in RBCs, LDH growth readout, 72 h; at 2 µM; hits give high values
[3] = human hepatoma cell viability loss – ATP luminescence, cytotoxicity control for P. falciparum antimalarial project, primary screen (AID 2303;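 active = inhibition above 50%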;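 also: 0% = DMSO wells and 100% = digitonin-killed cells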); settings: HepG2 viability, 24-48 h, at 10 µM, hits give high values
[4] = target: L-lactate dehydrogenase (Plasmodium falciparum (isolate CDC / Honduras)) (UniProt Q27743); assay: PfLDH activity inhibition – cell lysate, 3D7 strain, counter-screen for P. falciparum growth inhibition project (AID 2304);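 also: 0% = vehicle and 100% = reference inhibitor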; settings: P. falciparum 3D7 crude extract, LDH APAD/NBT absorbance; at 2 µM; hits give high values
[5] = inhibition of 3D7 malaria parasite growth – strain 3D7 (AID 2306);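 also: 0% = DMSO wells and 100% = chloroquine plus artemisinin control wells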; settings: P. falciparum 3D7 erythrocytic growth, LDH absorbance, 72 h; at 2 µM; hits give high values

Chain of L-lactate dehydrogenase (Plasmodium falciparum (isolate CDC / Honduras)) (Q27743 whole entry, looked up): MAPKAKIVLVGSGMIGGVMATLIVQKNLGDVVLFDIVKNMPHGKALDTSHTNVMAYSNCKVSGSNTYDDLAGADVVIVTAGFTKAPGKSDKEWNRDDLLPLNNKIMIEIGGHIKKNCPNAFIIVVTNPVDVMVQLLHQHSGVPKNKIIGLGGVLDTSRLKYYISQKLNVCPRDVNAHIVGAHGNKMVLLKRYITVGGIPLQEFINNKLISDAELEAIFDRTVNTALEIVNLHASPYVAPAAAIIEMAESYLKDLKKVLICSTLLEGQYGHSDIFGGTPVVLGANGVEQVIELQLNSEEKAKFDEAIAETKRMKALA

## C=CCN1CCC2(C)c3cc(O)ccc3CC1C2C (stereo unspecified)
[1]
  period change: -0.18 h

## C[C@]12CC[C@H](OS(=O)(=O)O)CC1=CC[C@@H]1[C@@H]2CC[C@]2(C)C(=O)CC[C@@H]12
[1]
  period change: -0.035 h

## COC(=O)/C=C/c1ccc(CC(C)NCC(O)c2cccc(C(F)(F)F)c2)cc1 (stereo unspecified)
[2]
  growth inhibition: 96% (active)
[3]
  inhibition: 16%
[4]
  inhibition: 0%
[5]
  growth inhibition: 97% (active)
